About 64,000 (15%) of roughly 420,000 compounds were called active. Another 27% or so got no clear call; they are omitted. Not all results are given here. A number with no mark means an inactive call. Calls come from the whole dose curve; as a rule, active = well fitted inhibition curve with a large enough effect; inconclusive = small, poorly fitted or top-dose-only effect; inactive = flat fitted curve, though single readings scatter.
experiment: qHTS for Inhibitors of human tyrosyl-DNA phosphodiesterase 1 (TDP1): qHTS in cells in absence of CPT; conditions: DT40 Tdp1-/- hTDP1 cells, no CPT, ATP luminescence, 48 h; activity change, negative = growth inhibition: at 46.2 µM (top of the series); note: nearly all actives have a fitted effect of over 55% in size
In short: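 No-CPT arm: Tdp1-/-;hTDP1 DT40 cells (400/well) plus compounds, incubated ≥48 hr at 37 °C. Readout CellTiter-Glo luminescence.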
% is set by controls: 0 for no effect and ±100 for the full control effect; potency is the fitted concentration of half-maximal effect.

Question: For `CCOc1cc2[nH]c(=S)n(Cc3ccc(C(=O)NCCOC)cc3)c(=O)c2cc1OCC`, which “activity change, negative = growth inhibition” value is on record?
Answer: -12.9%

Question: Which “activity change, negative = growth inhibition” value does the source give for `O=C(NCc1cccs1)C1CCN(S(=O)(=O)c2ccc(Cl)cc2)CC1` here?
Answer: -22.1%

Question: With `CCOC(=O)c1[nH]c2ccccc2c1N=C(C)N(CC)CC` as the compound, how does the “activity change, negative = growth inhibition” value read?
Answer: -10.8%

Question: For `O=C(O)c1ccn(COc2ccc(Br)cc2)n1`, which “activity change, negative = growth inhibition” value is on record?
Answer: -11.4%

Question: With `CCOC(=O)C(C)n1cnc2c(nnn2-c2cccc(OC)c2)c1=O` (stereo not drawn) as the compound, how does the “activity change, negative = growth inhibition” value read?
Answer: 2.83%

Question: With `Cc1csc(=O)n1CCC(=O)OCC(=O)NNC(=O)c1ccc(Br)cc1` as the compound, how does the “activity change, negative = growth inhibition” value read?
Answer: -14.1%

Question: For `CCOC(=O)c1c(SCC(=O)Nc2cccc(C)c2C)nc(=O)[nH]c1C`, which “activity change, negative = growth inhibition” value is on record?
Answer: -20.6%

Question: For `COc1ccc(CCNC(=O)COC(=O)c2cc(=O)c3ccccc3o2)cc1`, which “activity change, negative = growth inhibition” value is on record?
Answer: 12%

Question: For `CC(NC(=O)Cn1cc(C(F)(F)F)cc(Cl)c1=O)c1ccccc1` (stereo not drawn), which “activity change, negative = growth inhibition” value is on record?
Answer: -20.3%

Question: For `S=c1nccc(-c2cc(Cl)sc2Cl)[nH]1`, which “activity change, negative = growth inhibition” value is on record?
Answer: -28%

Question: For `COc1cc(OC)c(C(=O)Nc2ccc(N(C)C)cc2)cc1OC`, which “activity change, negative = growth inhibition” value is on record?
Answer: -23.2%

Question: With `Cc1ccc(C(=O)NC(C)c2ccccc2)cc1Br` (stereo not drawn) as the compound, how does the “activity change, negative = growth inhibition” value read?
Answer: -22.9%

Question: With `CCNS(=O)(=O)c1ccc(CCC(=O)N2CCN(c3cc(Cl)ccc3C)CC2)cc1` as the compound, how does the Potency read?
Answer: 11.6 µM (active)

Question: With `Cc1ccccc1Nc1scc(-c2ccc(Br)cc2)[n+]1-c1ccccc1C` as the compound, how does the Potency read?
Answer: 29.1 µM (active)

Question: Which “activity change, negative = growth inhibition” value does the source give for `COC(=O)c1cc(NC(=O)CN2CCN(C(C)=O)CC2)cc(C(=O)OC)c1` here?
Answer: -5.06%

Question: For `O=C1CCCC2=C1C(c1cccs1)n1nc(SCc3ccccc3)nc1N2` (stereo not drawn), which Potency is on record?
Answer: 14.6 µM (active)

Question: With `Cc1cccc(-c2cnc(C(O)c3cc(C)cc(C)c3)[nH]2)c1` (stereo not drawn) as the compound, how does the “activity change, negative = growth inhibition” value read?
Answer: -21.6%

Question: With `CCOC(=O)C1CCN(C(=O)c2ccc3c(=O)n4nc(Nc5ccccc5CC)sc4nc3c2)CC1` as the compound, how does the Potency read?
Answer: 10.3 µM (active)

Question: For `CC(=O)Nc1ccc(Nc2nc3c(S(=O)(=O)c4ccc(C)c(C)c4)nnn3c3ccccc23)cc1`, which “activity change, negative = growth inhibition” value is on record?
Answer: -7.06%

Question: For `O=C(CNC(=O)c1ccccc1Br)NCCSc1ccc(Br)cc1`, which Potency is on record?
Answer: 18.4 µM (active)

Question: Which “activity change, negative = growth inhibition” value does the source give for `Cc1ccc(-c2csc(NC(=O)Cc3cccs3)n2)cc1C` here?
Answer: -1.64%

Question: Which “activity change, negative = growth inhibition” value does the source give for `CCOc1ncccc1C(=O)OCc1cn2cc(Cl)ccc2n1` here?
Answer: -11.7%

Question: With `COc1cccc(CN2C(=O)CCC2(C)C(=O)NC2CCCCCC2)c1` (stereo not drawn) as the compound, how does the “activity change, negative = growth inhibition” value read?
Answer: -15.5%

Question: With `CN(C)C(=O)N=NC(=O)N(C)C` as the compound, how does the Potency read?
Answer: 9.2 µM (active)

Question: For `Cc1ccc(C)c(S(=O)(=O)Nc2cccc(-n3cnnn3)c2)c1`, which “activity change, negative = growth inhibition” value is on record?
Answer: 3.02%

Question: With `COc1ccc(-n2c(C)cc(C(=O)CSc3nnc(-c4cccs4)o3)c2C)cc1` as the compound, how does the Potency read?
Answer: 16.4 µM (active)

Question: With `O=C(Nc1cccc(S(=O)(=O)N2CCCCC2)c1)c1cncc(Br)c1` as the compound, how does the Potency read?
Answer: 18.4 µM (active)

Question: For `COC(=O)[C@@]1(Sc2ccc(C)cc2)CC(=O)N(c2cccc(SC)c2)[C@@H]1c1ccccc1`, which “activity change, negative = growth inhibition” value is on record?
Answer: -80.6%

Question: Which “activity change, negative = growth inhibition” value does the source give for `CCc1nnc(NC(=O)CCC(=O)N2CCN(c3cc(C)ccc3C)CC2)s1` here?
Answer: -7.76%

Question: Which “activity change, negative = growth inhibition” value does the source give for `O=C1CCC(=O)N(c2ccccc2)N1` here?
Answer: -6.87%

Question: For `Cc1cc(NC(=O)COn2nnc3ccccc32)no1`, which “activity change, negative = growth inhibition” value is on record?
Answer: -17.8%

Question: For `O=S1(=O)CSCS(=O)(=O)C1`, which “activity change, negative = growth inhibition” value is on record?
Answer: -12.9%

Question: With `CSCC(=O)N1CCCC(C(=O)c2cc(F)ccc2F)C1` (stereo not drawn) as the compound, how does the “activity change, negative = growth inhibition” value read?
Answer: -24.5%

Question: Which “activity change, negative = growth inhibition” value does the source give for `CN(C)/C=C(\C#N)C(=O)c1cccnc1Oc1cccc(F)c1` here?
Answer: -13.7%

Question: Which Potency does the source give for `CCOC(=O)C1(Cc2ccc(O)cc2)NC(c2ccccc2F)C2C(=O)N(C)C(=O)C21` (stereo not drawn) here?
Answer: 20.6 µM (active)

Question: With `CCOc1ccc2c(=O)c(-c3ccc4c(c3)OCCCO4)c(C)oc2c1` as the compound, how does the Potency read?
Answer: 13 µM (active)

Question: Which “activity change, negative = growth inhibition” value does the source give for `Cc1nc2ccc(S(=O)(=O)NC(C(=O)NCc3ccccc3Cl)C(C)C)cc2s1` (stereo not drawn) here?
Answer: -0.153%

Question: Which “activity change, negative = growth inhibition” value does the source give for `CC(=O)NC(CC(=O)O)c1ccc(F)cc1` (stereo not drawn) here?
Answer: -8.86%

Question: With `NS(=O)(=O)c1ccc(CNC(=O)c2ccc(Cl)cc2[N+](=O)[O-])cc1` as the compound, how does the “activity change, negative = growth inhibition” value read?
Answer: -20.7%

Question: Which “activity change, negative = growth inhibition” value does the source give for `O=C(NCc1ccccc1Cl)C1CCN(S(=O)(=O)N2CCOCC2)CC1` here?
Answer: -4.3%

Question: Which “activity change, negative = growth inhibition” value does the source give for `CC1=NN(c2cccc(Cl)c2)C(=O)C12CC(C)=C(C)CS2` (stereo not drawn) here?
Answer: -20.8%

Question: With `COc1ccc(N(C)C(=O)C2CCN(S(=O)(=O)c3cc(Br)cc4c3N(C(C)=O)CC4)CC2)cc1` as the compound, how does the “activity change, negative = growth inhibition” value read?
Answer: -24%

Question: For `CCOC(=O)C1CCCN(S(=O)(=O)c2ccc3c(c2)C(C)(C)C(=O)N3C)C1` (stereo not drawn), which “activity change, negative = growth inhibition” value is on record?
Answer: -17.4%

Question: With `COc1ccc(Cl)cc1NC(=O)CN(C)C(=O)c1cc2ccccc2cc1OC` as the compound, how does the Potency read?
Answer: 18.4 µM (active)

Question: With `Cc1ccc(CNC(=O)CCNS(=O)(=O)c2cccc3nonc23)cc1` as the compound, how does the “activity change, negative = growth inhibition” value read?
Answer: -8.67%

Question: For `O=C(O)C1CCCN1S(=O)(=O)c1ccc2c(c1)CCC2` (stereo not drawn), which “activity change, negative = growth inhibition” value is on record?
Answer: -7.3%

Question: With `COC(=O)c1sccc1NC(=O)CCC1CCCC1` as the compound, how does the “activity change, negative = growth inhibition” value read?
Answer: -16.7%

Question: Which Potency does the source give for `CCc1ccc2c(c1)C1(NN=C(c3ccccc3)S1)C(=O)N2` (stereo not drawn) here?
Answer: 2.31 µM (active)

Question: For `CCOC(=O)c1ccc(Nc2cc(C)nc3nc(C)nn23)cc1`, which “activity change, negative = growth inhibition” value is on record?
Answer: -1.51%

Question: With `CCN(CC)CCOCCOc1ccc(Cl)c2ccccc12` as the compound, how does the Potency read?
Answer: 16.4 µM (active)

Question: With `CN(CCO)S(=O)(=O)c1ccc2c(c1)C(=O)c1cc(S(=O)(=O)N(C)CCO)ccc1-2` as the compound, how does the “activity change, negative = growth inhibition” value read?
Answer: -2.04%

Question: For `NS(=O)(=O)c1ccc2nc(NC(=O)C3=COCCO3)sc2c1`, which “activity change, negative = growth inhibition” value is on record?
Answer: 6.91%

Question: With `Cc1ccc(NC(=O)N2CCC(C(=O)NCc3ccc(F)cc3)CC2)cc1` as the compound, how does the “activity change, negative = growth inhibition” value read?
Answer: -21.1%

Question: Which “activity change, negative = growth inhibition” value does the source give for `COC(=O)C(C)N=Cc1ccccc1` (stereo not drawn) here?
Answer: -2.77%

Question: For `O=C(CN1CCN(S(=O)(=O)c2cccc(Cl)c2)CC1)N1CCCCC1`, which “activity change, negative = growth inhibition” value is on record?
Answer: 1.53%

Question: With `CCN(C[C@H]1N[C@@](CC)(C(=O)OC)[C@H]2C(=O)N(C)C(=O)[C@@H]12)C(=O)Nc1ccc(F)cc1` as the compound, how does the “activity change, negative = growth inhibition” value read?
Answer: -6.24%

Question: For `Cc1cc2nc(SCCN3CCOCC3)[nH]c2cc1C`, which “activity change, negative = growth inhibition” value is on record?
Answer: -12.7%

Question: For `COc1ccc(-n2c(=O)c3ccccc3n(Cc3ccccc3Cl)c2=O)cc1`, which “activity change, negative = growth inhibition” value is on record?
Answer: -9.58%

Question: With `COc1ccc(NC(=O)Cn2c(=O)cc(C)c3c(C)nn(-c4cccc(Cl)c4C)c32)cc1OC` as the compound, how does the Potency read?
Answer: inactive

Question: With `O=Cc1ccc(OCc2cn3ccccc3n2)cc1` as the compound, how does the “activity change, negative = growth inhibition” value read?
Answer: -22.8%

Question: With `CNc1nccc(-c2ccc(Cl)cc2)c1C#N` as the compound, how does the “activity change, negative = growth inhibition” value read?
Answer: -11.7%

Question: With `O=C(Cn1nnc2ccccc2c1=O)NCc1ccc(Cl)cc1` as the compound, how does the “activity change, negative = growth inhibition” value read?
Answer: -26.9%

Question: With `Cc1n[nH]c(=O)c2c1nnn2Cc1ccc(F)cc1` as the compound, how does the “activity change, negative = growth inhibition” value read?
Answer: 17.2%

From PubChem BioAssay AID686978 (National Center for Advancing Translational Sciences (NCATS), 2013)
